Bioassay records as filed in PubChem.
FBW7 act = activators of human E3 ligase FBW7; hit rate 0.13% among 650,000; AID 1259310; AlphaScreen FBW7–phospho-cyclin E peptide binding, activator screen; normalized activity (activation), % at 26.1 µM; in the data active = normalized activity above about 1.9%;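 note: purified mutant Fbw7 with reduced substrate affinity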
TEAD-YAP inh = TEAD-YAP interaction inhibition. HEK-TIYL cells, TEAD-Gal4/YAP UAS-luciferase luminescence. inhibition, % at 9.12 µM. hit rate 1.4% among 640,000. AID 1259422; in the data active = inhibition above about 32%
MITF primary = human MITF inhibition, primary screen; O75030; AlphaScreen MITF homodimerization, bead proximity signal; inhibition, % at 2.6 µM; hit rate 0.91% among 650,000; in the data active = inhibition above about 50%
Target sequence (O75030 whole entry, looked up): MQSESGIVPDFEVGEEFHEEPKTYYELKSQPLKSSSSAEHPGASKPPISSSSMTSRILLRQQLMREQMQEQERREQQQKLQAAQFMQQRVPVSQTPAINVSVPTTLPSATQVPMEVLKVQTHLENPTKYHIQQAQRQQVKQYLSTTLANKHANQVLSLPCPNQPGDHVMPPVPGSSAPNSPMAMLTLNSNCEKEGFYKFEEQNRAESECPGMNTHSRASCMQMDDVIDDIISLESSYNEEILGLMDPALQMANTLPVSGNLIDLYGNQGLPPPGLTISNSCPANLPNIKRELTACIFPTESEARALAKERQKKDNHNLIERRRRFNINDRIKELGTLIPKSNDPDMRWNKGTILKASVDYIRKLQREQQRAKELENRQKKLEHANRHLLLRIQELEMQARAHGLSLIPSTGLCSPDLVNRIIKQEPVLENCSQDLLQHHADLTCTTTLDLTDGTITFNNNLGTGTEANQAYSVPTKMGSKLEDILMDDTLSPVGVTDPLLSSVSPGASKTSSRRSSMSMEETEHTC
GPR151 activ = activators of human GPR151; Q8TDV0; PathHunter beta-arrestin GPR151 cells, luminescence; activation, % at 11.2 µM; hit rate 1% among 650,000; in the data active = activation above about 4.9%
Each line names hits and unclear results; the compound was inactive in the other large screens. Sampled rows, rich in hits. Any-hit rate of the full collection: about 3.5%.

CC(C)NC(=O)COc1ccc2ccccc2c1	none
O=[N+]([O-])c1ccc(N2CCN(S(=O)(=O)c3ccccc3)CC2)cc1N1CCCCC1	none
COc1ccccc1NC(=S)Nc1ccc(N2CCOCC2)cc1	TEAD-YAP inh 33
CC(=O)C1=C(c2ccc(C(C)(C)C)cc2)N(C(C)=O)n2c(C)nnc2S1	TEAD-YAP inh 39
CC(=O)Nc1nc(-c2cc(Cl)ccc2Cl)cs1	none
Cc1ccc(NC(=O)CCC(=O)NNC(=O)NC23CC4CC(CC(C4)C2)C3)cc1C	none
COc1ccc(/C(C)=N/NC(=O)C(C)Nc2ccc(Cl)cc2)cc1 (stereo not given)	none
COC(=O)/C=C/c1ccc(OC(=O)c2sc3ncn(C)c(=O)c3c2C)cc1	none
COc1cc(C(Nc2cc(C)ccn2)c2ccc3ccc(C)nc3c2O)cc(OC)c1OC (stereo not given)	TEAD-YAP inh 67.6
Cc1cccc2cc3c(N)c(C(=O)N4CC(=O)Nc5ccccc54)sc3nc12	none
Cc1cccc(NC(=O)Cc2nn(C)c(=O)c3ccccc23)c1	TEAD-YAP inh 45
OC1CCC(Nc2nc(NC3CCN(Cc4ccccc4)CC3)c3ncn(Cc4ccc(C(F)(F)F)cc4)c3n2)CC1 (stereo not given)	TEAD-YAP inh 49
Cc1ccc(NC(=O)CCc2nnc3ccc(N4CCC(C(N)=O)CC4)nn23)cc1	none
Nc1ccc(C(=O)OCC(=O)Nc2ccc(C(F)(F)F)cc2[N+](=O)[O-])cc1	none
Fc1ccc(-c2cc(NC3CC3)nc(-c3ccncc3)n2)cc1	none
COc1ccc2nc(Cl)c(C3CC(c4ccc(Cl)cc4)=NN3C(=O)CCCC(=O)O)cc2c1 (stereo not given)	none
C/C(=N\Nc1nc2ccccc2[nH]1)c1ccccc1O	MITF primary 52
Cc1cc2nc(N3CCCN(Cc4c(C)nc5sccn45)CC3)nc(C)c2cc1C	TEAD-YAP inh 32.4
N[C@H](CCc1ccccc1)c1nc2ccc(-c3cn[nH]c3)cc2c(=O)[nH]1	none
COCCCNCCCCOc1ccc(Cl)c(Cl)c1	none
CCCn1ccc2c(OCC(=O)Nc3ccc(OC)c(OC)c3)cccc2c1=O	TEAD-YAP inh 38
Cc1ccc(C(=O)NC2CCCCCC2)cc1	TEAD-YAP inh 49
CCCc1oc2ccc(NS(=O)(=O)c3ccc(Br)cc3)cc2c1C(=O)OCC	TEAD-YAP inh 42
O=C(N/N=C/c1ccc(O)c(O)c1O)c1sc2ccccc2c1Cl	MITF primary 61
N/C(=N\N=C\c1c(O)ccc2ccccc12)c1ccccn1	TEAD-YAP inh 60
COc1ccc(/C=C2\SC(=O)N(CCC(=O)O)C2=O)c(OC)c1	TEAD-YAP inh 63.9
COC(=O)Nc1cc([N+](=O)[O-])cc([N+](=O)[O-])c1Br	TEAD-YAP inh 99
CCC1(C2CCN(CC3CC=CCC3)CC2)NC(=O)N(CCc2scnc2C)C1=O (stereo not given)	none
Cn1c(=O)c2c(ncn2Cc2cccc(I)c2)n(C)c1=O	TEAD-YAP inh 39
CCCNc1nc(N2CCOCC2)nc2c1ncn2-c1ccsc1	TEAD-YAP inh 50
COc1ccc(Nc2nccc(NCc3cccc(C(F)(F)F)c3)n2)cn1	none
COC(=O)[C@@H]1C[C@@H](NC(=O)c2ccc3ccccc3c2O)CN1Cc1cc(F)ccc1F	TEAD-YAP inh 42
O=C(Nc1ccc(Cl)cc1)C1CCN(C(=O)NC2CCCCC2)CC1	none
FC(F)(F)c1ccc(Cn2cnc3c(NCc4cccnc4)nc(-c4ccc(N5CCOCC5)nc4)nc32)cc1	none
CCc1ccccc1NC(=O)c1ccc(F)c(S(=O)(=O)N2CCN(c3cccc(C)c3)C(C)C2)c1 (stereo not given)	TEAD-YAP inh 35
CC1(C)O[C@]2(CCC3C4CC[C@H]5CCCC[C@]5(C)C4CC[C@@]32C)CN1C(=O)CSC1=NCCN1 (stereo not given in full)	TEAD-YAP inh 33
COc1ccc(-c2ccc(/C=C/C(=O)c3ccco3)o2)cc1	MITF primary 63
O=C(NC(=S)NCc1cccnc1)c1ccccc1[N+](=O)[O-]	none
O=C(CNC(=O)c1ccco1)NCC(=O)OCC(=O)c1ccc(Br)cc1	none
Cc1c(Cl)cccc1NC(=O)C1CCCN(c2nnc(N3CCCC3=O)s2)C1 (stereo not given)	none
FC(F)(F)c1nn2cc(-c3ccccc3)nc2s1	none
CSC1SC[C@H]2C(=O)N(C)[C@@H](C(C)C)C(=O)OC[C@@H](NC(=O)c3cnc4ccccc4n3)C(=O)N[C@@H](C)C(=O)N(C)[C@H]1C(=O)N(C)[C@@H](C(C)C)C(=O)OC[C@@H](NC(=O)c1cnc3ccccc3n1)C(=O)N[C@@H](C)C(=O)N2C (stereo not given in full)	TEAD-YAP inh 95.7
CCOC(=O)c1c(-c2cnn(C)c2)ccc2cnc(Nc3ccc(-n4cnc(N5CCOCC5)n4)cc3)nc12	TEAD-YAP inh 98
COc1ccc2sc(C)[n+](CC(=O)O)c2c1	none
CC(C)(C)n1ncc(C(=O)N2CCOCC2)c1C(F)(F)F	none
COc1ccc(C)cc1-n1c(C)cn2c3c(=O)n(C)c(=O)n(C)c3nc12	TEAD-YAP inh 45
Fc1cccc(Nc2nc(-c3ccccc3F)nc3ccccc23)c1	none
O=C(N1CCN(CC(O)c2cccs2)CC1)C1(c2ccccc2)CCOCC1 (stereo not given)	none
O=S(=O)(NCc1ccccc1)c1cccc(S(=O)(=O)c2ccccc2)c1	none
COc1ccc(CCNc2nc(Cl)ncc2C)cc1	TEAD-YAP inh 42
Cc1nc2c(ccc3nc(NC(=O)C4=COCCO4)sc32)s1	TEAD-YAP inh 79
CCOc1ccc(C(=O)Nc2ccccc2N2CCCC2)cc1	none
Oc1c(C(Nc2ccccn2)c2ccc(OC3CCCC3)cc2)ccc2cccnc12 (stereo not given)	none
CCOCCOc1cccc(C(=O)Nc2ccc3ccccc3c2)c1	TEAD-YAP inh 39
COC(=O)c1ccc(C)c(NS(=O)(=O)c2ccc(SC)cc2)c1	TEAD-YAP inh 47
CCOC(=O)C1CCN(C(=O)c2ccc(CNS(=O)(=O)c3ccc(F)cc3)cc2)CC1	none
COc1ccc(-c2c(C)nn3c(N(C)CCC#N)cc(C)nc23)cc1OC	none
CC(C)C[C@H]1NC(=O)[C@@H]2C[C@H](NCc3nc(-c4ccc(F)cc4)cs3)CN2C1=O	none
OCCC1CCCCN1c1ccnc2c(-c3cccc(C(F)(F)F)c3)cnn12 (stereo not given)	TEAD-YAP inh 55
O=C(c1ccco1)N1CCN(Cc2ccc(Br)cc2)CC1	none
COc1cc(C=O)ccc1OCCN1CCOCC1	TEAD-YAP inh 40
Cc1cc(NC(=O)c2ccc3c(c2)OCCO3)on1	TEAD-YAP inh 38
CCOC(=O)c1cnc2c(OC)cccc2c1NC1CCCCC1	TEAD-YAP inh 55.4
COc1ccc(C(Nc2ccccn2)c2ccc3cccnc3c2O)cc1 (stereo not given)	TEAD-YAP inh 86
O=C(/C=C\Nc1ccccn1)c1ccccc1	TEAD-YAP inh 41
O=C(/C=C/Nc1ccccc1Br)c1ccccn1	TEAD-YAP inh 92
Cc1cc(NS(=O)(=O)c2ccc(NC(=O)C3CC=CCC3C(=O)O)cc2)nc(C)n1 (stereo not given)	none
CCN1/C(=C/c2ccc3ccc(C)cc3[n+]2CC)Sc2cc(C)c(C)cc21	TEAD-YAP inh 89
C[C@@H]1NC(=O)[C@H]2CN(C(=O)c3ccc(C(F)(F)F)cc3)CCN2C1=O	none
